Results as given in PubChem BioAssay (NCATS).
Inconclusive results are not listed. Unmarked numbers belong to inactive results. Calls follow the shape of the dose curve; as a rule, active = well fitted inhibition curve with a large enough effect in the polarisation, with a control signal flat (not every such curve was filed as active); inconclusive = small, poorly fitted or top-dose-only effect, or effect the other way; inactive = flat fitted curve, though single readings scatter; the % refers to the polarisation.

What follows are compounds tested against Peptidyl-prolyl cis-trans isomerase NIMA-interacting 1 (Homo sapiens) (UniProt Q13526) (assay: qHTS Validation Assay to Find Inhibitors of Pin1 (AID 504536)). Details: Pin1 fluorescence polarization peptide binding assay; series mostly up to 57.5 µM; activity, negative = inhibition: at the top concentration.
Chain of Peptidyl-prolyl cis-trans isomerase NIMA-interacting 1 (Homo sapiens) (Q13526 whole entry, looked up): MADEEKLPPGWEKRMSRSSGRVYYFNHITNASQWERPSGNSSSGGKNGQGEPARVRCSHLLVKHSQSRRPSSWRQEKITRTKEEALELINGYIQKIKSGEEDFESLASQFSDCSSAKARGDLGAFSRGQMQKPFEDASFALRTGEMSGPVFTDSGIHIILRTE
Excerpt: NIH Molecular Libraries Probe Production Network [MLPCN]
NIH Chemical Genomics Center [NCGC]
The unique chemical properties of Pro allow for the adoption of two completely distinct amide bond conformations (cis and trans). Peptidyl-prolyl cis/trans isomerases (PPIases) are evolutionary conserved enzymes that catalyze cis/trans isomerization of peptidyl-prolyl peptide bonds. Distinct from all other PPIases such as cyclophilins and FK506-binding proteins (FKBPs), Pin1 binds a subset of phos.Ser/Thr-Pro-containing proteins using its protein-targeting WW domain and isomerizes only specific phos.Ser/Thr-Pro bonds, which cannot be effectively catalyzed by other known PPIases.
Pin1-catalyzed conformational regulation can control a spectrum of activities of many key regulators in diverse cellular processes such as cell growth, genotoxic and other stress responses, immune response, germ cell development, neuronal differentiation and survival. Pin1 has emerged as a novel molecular timer that modulates its multiple targets at various steps of a given cellular process to synergistically control the amplitude and duration of a cellular response or process. Importantly, Pin1 is tightly regulated by multiple levels and its deregulation has an important role in a growing number of pathological conditions, including cancer, Alzheimer's disease, aging, asthma and microbial infection, providing a potentially new therapeutic option.
The goal of this screen is to find small-molecule inhibitors of Pin1 using a fluorescence polarization competition assay. A HiFluor-488-labeled peptide binds to the active site of Pin1 and can be displaced by compounds. Compounds were screened as a concentration-titration series that ranged from 57 uM to 0.7 nM.
NCGC Assay Protocol Summary:
Pin1 (0.6 uM) was dispensed into black, solid 1536-well plates at 2 uL/well in 10 mM HEPES (pH 7.5), 10 mM NaCl, 0.01% Tween20, 1 mM DTT, and 1% glycerol. Then, 23 nL of compounds or DMSO were delivered to each well using a pin tool. Two uL of Pin1-1b-HiFluor488 peptide (10 mM HEPES (pH 7.5), 10 mM NaCl, 0.01% Tween20, 1 mM DTT, and 1% glycerol, 0.02 uM Pin1-1b-HiFluor488) was then dispensed, and plates were incubated at room temperature for 10 min. The plates were measured on a ViewLux plate reader for fluorescence polarization signal using a 480/20 nM nm excitation filter and 540/25 nM nm S and P emission filters with a 20 second exposure. The %Activity was determined from the corrected fluorescence polarization values. Unlabeled Pin1-1c peptide was used as a control (3.5 mM two-fold serial; 20 uM final concentration) along with a 1x (0.3 uM) and 0x (no-enzyme) Pin1 enzyme control to normalize %Activity of identified inhibitors; 0x enzyme values corresponded to 100%Activity (full inhibition), while 1x Pin1 enzyme values were used to normalize 0%Activity (no inhibition).
Concentration-response curves were fitted to the signals arising from the resulting fluorescence polarization. The concentration-effect curves were then classified based on curve quality (r2), response magnitude and degree of measured activity, and compounds were subsequently categorized based on their curve class.
Keywords: Peptidyl prolyl isomerase, Pin1, fluorescence polarization, MLSMR, MLPCN, NIH Roadmap, qHTS, NCGC
CCCn1c(=O)c(C)cn2nc(N)nc12 was tested, and the “activity, negative = inhibition” value was 3.91%. Cn1c(=O)c2[nH]c(-c3ccc(S(=O)(=O)O)cc3)nc2n(C)c1=O was tested, and the “activity, negative = inhibition” value was 0.709%. In the case of O=C(O)[C@H]1NCCC[C@H]1C(=O)O, the “activity, negative = inhibition” value is reported as 0.0561%. Cc1nc2c(OCc3ccccc3)cccn2c1CC#N was tested, and the “activity, negative = inhibition” value was 3.98%. Nc1ccc(-c2ccc3ccccc3n2)cc1 was tested, and the “activity, negative = inhibition” value was -10.3%. In the case of Cn1c(=O)c2c(nc(/C=C/c3cccc(Cl)c3)n2C)n(C)c1=O, the “activity, negative = inhibition” value is reported as -3.25%. For NC(C(=O)N[C@@H]1C(=O)N2C(C(=O)O)=C(Cl)CS[C@H]12)c1ccccc1 (stereo not given in full), the “activity, negative = inhibition” value was -8.62%. With O=C(OCCN1CCOCC1)C1(c2ccccc2)CCCCC1 the “activity, negative = inhibition” value was -6.98%. With COc1cc(C(O)CO)ccc1O (stereo not given) the “activity, negative = inhibition” value was 0.0631%. With O=c1onc2n1-c1cc(Br)ccc1OC2 the “activity, negative = inhibition” value was 0.124%. In the case of Nc1ncnc2c1ncn2C1CCCO1 (stereo not given), the “activity, negative = inhibition” value is reported as -0.673%. In the case of O=C(O)c1ccccc1Nc1ccccc1, the “activity, negative = inhibition” value is reported as 14.6%. CCCCCCCCCCC(C)(C)C(=O)Nc1c(OC)cc(OC)cc1OC was tested, and the “activity, negative = inhibition” value was 2.22%. With COc1ccccc1N1CCN(CCCCNC(=O)c2ccc3ccccc3c2)CC1 the “activity, negative = inhibition” value was -0.487%. In the case of CN1CCc2cc(Cl)c(O)cc2[C@@H](c2ccccc2)C1, the “activity, negative = inhibition” value is reported as 0.223%. COC(=O)[C@H](NC(=O)c1cc(-c2ccccc2)nc2ccccc12)c1ccccc1 was tested, and the “activity, negative = inhibition” value was 1.18%. O=C(N[C@@H](Cc1ccccc1)C(=O)CCl)OCc1ccccc1 was tested, and the “activity, negative = inhibition” value was 1.37%. CN1Cc2sccc2C(c2ccc(O)c(O)c2)C1 (stereo not given) was tested, and the “activity, negative = inhibition” value was 21.3%. In the case of Cc1cccc(C(=O)NCN2CCN(c3ccccc3C#N)CC2)c1, the “activity, negative = inhibition” value is reported as -12.9%. For O=C(O)/C(=C/c1c(C(=O)O)[nH]c2cc(Cl)cc(Cl)c12)c1ccccc1, the “activity, negative = inhibition” value was -15.8%. CCCc1c(-c2ccc(O)cc2)nn(-c2ccc(O)cc2)c1-c1ccc(O)cc1 was tested, and the “activity, negative = inhibition” value was -1.37%. In the case of NCC(O)C1CCCCCCC1 (stereo not given), the “activity, negative = inhibition” value is reported as -4.12%. C=CC1(C)CC(=O)C2(O)C(C)(O1)C(OC(C)=O)C(O)C1C(C)(C)CCC(O)C12C (stereo not given) was tested, and the “activity, negative = inhibition” value was -5.49%. NC(N)=NC(N)=Nc1cccc(Cl)c1 was tested, and the “activity, negative = inhibition” value was -9.21%. OCC1NCC(O)C(O)C1O (stereo not given) was tested, and the “activity, negative = inhibition” value was -13.9%. C=C(C)C1CC=C(C(=O)O)CC1 (stereo not given) was tested, and the “activity, negative = inhibition” value was 7.96%. In the case of Brc1c(Br)c(Br)c2[nH]cnc2c1Br, the “activity, negative = inhibition” value is reported as 1.28%. For Nc1nc2c(cnn2CCc2ccccc2)c2nc(-c3ccco3)nn12, the “activity, negative = inhibition” value was 9.98%. With CC(C)NCC(O)COc1ccc(CC(N)=O)cc1 (stereo not given) the “activity, negative = inhibition” value was 2.43%. For CC(=O)C(C)=O, the “activity, negative = inhibition” value was 11.3%. With N=S(=O)(O)Cc1noc2ccccc12 the “activity, negative = inhibition” value was 1.64%. For C=CC[C@H](N)C(=O)O, the “activity, negative = inhibition” value was -5.22%. NCC(O)c1ccc(O)c(O)c1 (stereo not given) was tested, and the “activity, negative = inhibition” value was -16.1%. With COc1cc([C@@H]2c3cc4c(cc3[C@H](O)C3COC(=O)[C@@H]32)OCO4)cc(OC)c1OC (stereo not given in full) the “activity, negative = inhibition” value was -1.74%. Nc1ncnc2c1nc(Sc1ccc(Cl)cc1)n2[C@H]1OC2COP(=O)(O)O[C@@H]2C1O (stereo not given in full) was tested, and the “activity, negative = inhibition” value was -14.1%. In the case of Nc1ccc(N2C(=O)c3ccccc3C2=O)c(Cl)c1, the “activity, negative = inhibition” value is reported as 0.133%. Cn1ccnc1 was tested, and the “activity, negative = inhibition” value was 1.3%. c1ccc(CN2CCC3(CCCc4ccccc43)CC2)cc1 was tested, and the “activity, negative = inhibition” value was 0.602%. NC(Cc1cccc(-c2ccccc2CP(=O)(O)O)c1)C(=O)O (stereo not given) was tested, and the “activity, negative = inhibition” value was -14.2%. For CC[N+](CC)(CC)CC(=O)Nc1c(C)cccc1C, the “activity, negative = inhibition” value was -6.18%.
